# Reference: PubChem BioAssay (Tox21)
# Inconclusive results are not listed. Where a call stands in place of a potency, no number is given. Active and inactive are the calls of the source. Calls come from the whole dose curve; as a rule, active = well fitted inhibition curve with a large enough effect in the repeat runs; inconclusive = weak or mixed curves; inactive = no such curve, though single readings can be large or run the other way.
# Target: Cytochrome P450 2C9 (Homo sapiens) (UniProt P11712)
# Sequence (P11712 whole entry, looked up): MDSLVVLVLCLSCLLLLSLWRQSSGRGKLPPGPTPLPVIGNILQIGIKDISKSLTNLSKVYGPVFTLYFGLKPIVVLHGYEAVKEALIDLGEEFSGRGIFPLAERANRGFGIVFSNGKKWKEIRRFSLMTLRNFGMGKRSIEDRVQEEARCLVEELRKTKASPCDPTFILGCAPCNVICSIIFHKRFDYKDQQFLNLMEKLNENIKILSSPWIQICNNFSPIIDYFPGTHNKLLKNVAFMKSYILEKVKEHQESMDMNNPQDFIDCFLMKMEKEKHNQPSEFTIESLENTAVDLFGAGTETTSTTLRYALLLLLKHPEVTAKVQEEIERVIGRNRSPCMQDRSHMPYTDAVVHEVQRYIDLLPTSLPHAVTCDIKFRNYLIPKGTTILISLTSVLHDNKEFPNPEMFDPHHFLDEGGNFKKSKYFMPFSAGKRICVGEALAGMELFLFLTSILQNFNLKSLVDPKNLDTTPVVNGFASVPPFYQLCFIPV
# Assay: Cytochrome P450 Family 2 Subfamily C Member 9 (CYP2C9) small molecule antagonists: luciferase reporter qHTS assay (AID 1671198)
# Conditions: P450-Glo CYP2C9 enzyme assay, luciferin luminescence; series mostly up to 115 µM
# Procedure, shortened: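 P450-Glo proluciferin substrate with CYP2C9 enzyme; 10 min RT preincubation, then NADPH regeneration 1 h at 37C; luciferin detection reagent 20 min RT, luminescence in relative luminescence units.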
# Note: nearly all actives have a fitted effect of over 50% in size.
# Potency is the fitted concentration of half-maximal effect.
row,SMILES,Potency
1,O=[N+]([O-])c1cccc2cccnc12,inactive
2,C#CCN1C(=O)COc2cc(F)c(N3C(=O)C4=C(CCCC4)C3=O)cc21,71 µM (active)
3,O=C1OC(=O)C2C1C1(Cl)C(Cl)=C(Cl)C2(Cl)C1(Cl)Cl (stereo not drawn),inactive
4,Nc1cc2c3c(c1)C(c1ccccc1)=N[C@@H](NC(=O)c1cccnc1)C(=O)N3CC2,7.1 µM (active)
5,COc1cc2c(cc1OC)[C@@]13CCN4CC5=CCO[C@H]6CC(=O)N2[C@H]1[C@H]6[C@H]5C[C@H]43,inactive
6,COC(=O)c1ccccc1S(=O)(=O)NC(=O)Nc1nc(C)cc(C)n1,inactive
7,OCCSCSCCO,inactive
8,CCOC(=O)/C=C(C)/C=C/C[C@@H](C)CCCC(C)C,15.9 µM (active)
9,N#CC(Cl)(Cl)Cl,inactive
10,O=[N+]([O-])c1ccc2c3c(cccc13)CC2,inactive
11,C(CCOCC1CO1)COCC1CO1 (stereo not drawn),inactive
12,O=[N+]([O-])c1ccc(CBr)cc1,inactive
13,CC(Oc1ccc(Oc2ncc(C(F)(F)F)cc2Cl)cc1)C(=O)O (stereo not drawn),35.6 µM (active)

# Target: Cytochrome P450 1A2 (Homo sapiens) (UniProt P05177)
# Sequence (P05177 whole entry, looked up): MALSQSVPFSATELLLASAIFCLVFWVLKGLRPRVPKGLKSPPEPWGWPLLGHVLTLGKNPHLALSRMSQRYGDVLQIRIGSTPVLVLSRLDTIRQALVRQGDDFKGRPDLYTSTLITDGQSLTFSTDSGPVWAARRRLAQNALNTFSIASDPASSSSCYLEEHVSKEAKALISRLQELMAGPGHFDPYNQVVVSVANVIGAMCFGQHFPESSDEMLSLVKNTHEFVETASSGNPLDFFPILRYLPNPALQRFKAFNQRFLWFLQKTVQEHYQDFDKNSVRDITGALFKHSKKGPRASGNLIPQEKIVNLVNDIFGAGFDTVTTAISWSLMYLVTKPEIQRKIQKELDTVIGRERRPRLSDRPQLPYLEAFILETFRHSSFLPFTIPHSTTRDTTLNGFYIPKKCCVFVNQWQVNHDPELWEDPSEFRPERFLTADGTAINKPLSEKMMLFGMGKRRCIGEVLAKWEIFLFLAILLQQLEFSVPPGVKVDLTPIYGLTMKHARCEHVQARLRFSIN
# Assay: Cytochrome P450 Family 1 Subfamily A Member 2 (CYP1A2) small molecule antagonists: luciferase reporter qHTS assay (AID 1671199)
# Conditions: P450-Glo CYP1A2 enzyme, luciferin luminescence, 1 h; series mostly up to 115 µM
# Procedure, shortened: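 P450-Glo CYP1A2 enzyme–proluciferin substrate mix with compound 10 min at room temperature, then NADPH regeneration 1 h at room temperature. Luciferin detection reagent added, luminescence read after 20 min; furafylline positive control.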
row,SMILES,Potency
1,CC(CC(C#N)(c1ccccc1)c1ccccc1)N(C)C (stereo not drawn),inactive
2,C#CCN1C(=O)COc2cc(F)c(N3C(=O)C4=C(CCCC4)C3=O)cc21,3.99 µM (active)
3,O=C1OC(=O)C2C1C1(Cl)C(Cl)=C(Cl)C2(Cl)C1(Cl)Cl (stereo not drawn),inactive
4,CCSC(=O)N(CC)C1CCCCC1,inactive
5,Nc1cc2c3c(c1)C(c1ccccc1)=N[C@@H](NC(=O)c1cccnc1)C(=O)N3CC2,inactive
6,COC(=O)c1ccccc1S(=O)(=O)NC(=O)Nc1nc(C)cc(C)n1,inactive
7,CC1=NNC(=O)N(/N=C/c2cccnc2)C1,35.6 µM (active)
8,OCCSCSCCO,inactive
9,CCOC(=O)C1(c2ccccc2)CCN(CCc2ccc(N)cc2)CC1,inactive
10,N#CC(Cl)(Cl)Cl,inactive
11,O=[N+]([O-])c1ccc2c3c(cccc13)CC2,2.24 µM (active)
12,C(CCOCC1CO1)COCC1CO1 (stereo not drawn),inactive
13,COC(=O)C(c1ccccc1)C1CCCCN1 (stereo not drawn),inactive
14,CC(Oc1ccc(Oc2ncc(C(F)(F)F)cc2Cl)cc1)C(=O)O (stereo not drawn),39.9 µM (active)
15,O=c1oc2ccccc2c(O)c1C1CCCc2ccccc21 (stereo not drawn),inactive
